Tests used:
[1] = target: Myosin light chain kinase, smooth muscle (Homo sapiens) (UniProt Q15746); conditions: at 1 µM
[2] = target: Myosin light chain kinase, smooth muscle (Homo sapiens) (UniProt Q15746); conditions: at 10 µM
[3] = target: Mitogen-activated protein kinase kinase kinase 9 (Homo sapiens) (UniProt P80192); conditions: at 1 µM
[4] = target: Mitogen-activated protein kinase kinase kinase 9 (Homo sapiens) (UniProt P80192); conditions: at 10 µM
[5] = target: Serine/threonine-protein kinase MRCK beta (Homo sapiens) (UniProt Q9Y5S2); conditions: at 1 µM
Serine/threonine-protein kinase MRCK beta (Homo sapiens), sequence (Q9Y5S2 whole entry): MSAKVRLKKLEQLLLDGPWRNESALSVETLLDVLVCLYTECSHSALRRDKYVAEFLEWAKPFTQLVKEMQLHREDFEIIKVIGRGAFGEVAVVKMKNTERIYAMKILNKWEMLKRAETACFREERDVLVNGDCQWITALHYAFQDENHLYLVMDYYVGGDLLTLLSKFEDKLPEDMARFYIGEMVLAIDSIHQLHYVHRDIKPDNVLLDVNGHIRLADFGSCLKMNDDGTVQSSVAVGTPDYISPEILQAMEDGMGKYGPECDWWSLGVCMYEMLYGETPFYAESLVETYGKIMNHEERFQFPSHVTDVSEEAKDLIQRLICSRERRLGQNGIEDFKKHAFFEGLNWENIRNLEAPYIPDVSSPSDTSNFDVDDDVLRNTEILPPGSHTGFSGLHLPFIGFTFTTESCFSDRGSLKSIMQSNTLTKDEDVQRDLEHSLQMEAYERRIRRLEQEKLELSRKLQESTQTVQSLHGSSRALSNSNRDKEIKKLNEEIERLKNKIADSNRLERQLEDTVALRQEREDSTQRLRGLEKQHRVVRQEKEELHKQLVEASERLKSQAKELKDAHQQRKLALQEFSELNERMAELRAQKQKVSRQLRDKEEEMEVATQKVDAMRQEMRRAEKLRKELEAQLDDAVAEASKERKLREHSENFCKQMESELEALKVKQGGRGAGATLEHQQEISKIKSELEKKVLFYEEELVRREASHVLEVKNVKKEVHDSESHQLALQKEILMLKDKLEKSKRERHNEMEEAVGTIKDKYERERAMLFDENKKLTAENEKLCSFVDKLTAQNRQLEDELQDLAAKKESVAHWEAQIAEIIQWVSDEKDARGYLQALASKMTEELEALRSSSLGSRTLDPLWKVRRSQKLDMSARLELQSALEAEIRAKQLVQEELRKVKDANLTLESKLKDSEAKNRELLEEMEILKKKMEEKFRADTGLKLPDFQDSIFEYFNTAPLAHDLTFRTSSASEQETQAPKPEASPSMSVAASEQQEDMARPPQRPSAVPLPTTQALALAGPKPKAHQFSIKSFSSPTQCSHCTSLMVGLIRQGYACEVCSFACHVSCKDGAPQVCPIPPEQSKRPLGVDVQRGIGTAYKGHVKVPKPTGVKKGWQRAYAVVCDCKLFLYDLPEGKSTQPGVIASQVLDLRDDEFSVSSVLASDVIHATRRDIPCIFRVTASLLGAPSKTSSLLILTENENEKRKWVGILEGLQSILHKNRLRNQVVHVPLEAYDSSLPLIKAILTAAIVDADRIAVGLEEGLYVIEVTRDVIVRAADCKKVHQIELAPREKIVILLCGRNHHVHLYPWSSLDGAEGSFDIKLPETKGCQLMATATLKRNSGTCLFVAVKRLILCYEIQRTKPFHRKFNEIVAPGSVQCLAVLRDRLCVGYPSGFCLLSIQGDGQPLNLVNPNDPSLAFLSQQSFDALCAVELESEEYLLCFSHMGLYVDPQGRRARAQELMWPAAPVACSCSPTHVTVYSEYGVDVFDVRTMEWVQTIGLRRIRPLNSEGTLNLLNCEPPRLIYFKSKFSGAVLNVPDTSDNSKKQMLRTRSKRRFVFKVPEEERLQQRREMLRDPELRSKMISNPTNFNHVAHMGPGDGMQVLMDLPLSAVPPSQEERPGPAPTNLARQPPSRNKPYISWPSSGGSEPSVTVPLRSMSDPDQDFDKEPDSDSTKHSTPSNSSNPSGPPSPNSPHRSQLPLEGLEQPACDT

[6] = target: Serine/threonine-protein kinase MRCK beta (Homo sapiens) (UniProt Q9Y5S2); conditions: at 10 µM
[7] = target: Ribosomal protein S6 kinase alpha-5 (Homo sapiens) (UniProt O75582); conditions: at 1 µM
Ribosomal protein S6 kinase alpha-5 (Homo sapiens), sequence (O75582 whole entry, looked up): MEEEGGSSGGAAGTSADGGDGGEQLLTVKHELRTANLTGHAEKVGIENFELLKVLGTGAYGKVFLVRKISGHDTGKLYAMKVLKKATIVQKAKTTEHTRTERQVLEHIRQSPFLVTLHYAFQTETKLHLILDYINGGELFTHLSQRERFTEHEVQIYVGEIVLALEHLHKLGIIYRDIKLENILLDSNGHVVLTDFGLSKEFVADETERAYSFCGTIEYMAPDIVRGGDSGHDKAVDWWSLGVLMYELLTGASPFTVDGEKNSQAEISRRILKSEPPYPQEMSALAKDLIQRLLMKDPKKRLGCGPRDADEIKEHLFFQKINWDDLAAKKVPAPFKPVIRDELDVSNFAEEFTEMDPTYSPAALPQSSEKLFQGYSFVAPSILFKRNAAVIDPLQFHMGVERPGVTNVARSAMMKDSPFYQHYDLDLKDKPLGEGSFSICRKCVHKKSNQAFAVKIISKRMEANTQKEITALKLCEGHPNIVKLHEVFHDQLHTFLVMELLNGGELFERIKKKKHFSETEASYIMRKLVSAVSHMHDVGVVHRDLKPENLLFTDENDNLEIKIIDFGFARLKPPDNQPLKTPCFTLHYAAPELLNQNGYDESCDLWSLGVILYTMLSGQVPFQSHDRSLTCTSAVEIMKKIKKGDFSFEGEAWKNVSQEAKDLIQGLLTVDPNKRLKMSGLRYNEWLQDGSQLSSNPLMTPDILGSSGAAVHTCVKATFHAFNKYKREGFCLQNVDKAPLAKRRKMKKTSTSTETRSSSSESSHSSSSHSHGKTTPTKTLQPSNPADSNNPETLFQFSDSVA

[8] = target: Ribosomal protein S6 kinase alpha-5 (Homo sapiens) (UniProt O75582); conditions: at 10 µM
[9] = target: Serine/threonine-protein kinase MRCK alpha (Homo sapiens) (UniProt Q5VT25); conditions: at 1 µM
[10] = target: Serine/threonine-protein kinase MRCK alpha (Homo sapiens) (UniProt Q5VT25); conditions: at 10 µM

Mitogen-activated protein kinase kinase kinase 9 (Homo sapiens), sequence (P80192 whole entry, looked up): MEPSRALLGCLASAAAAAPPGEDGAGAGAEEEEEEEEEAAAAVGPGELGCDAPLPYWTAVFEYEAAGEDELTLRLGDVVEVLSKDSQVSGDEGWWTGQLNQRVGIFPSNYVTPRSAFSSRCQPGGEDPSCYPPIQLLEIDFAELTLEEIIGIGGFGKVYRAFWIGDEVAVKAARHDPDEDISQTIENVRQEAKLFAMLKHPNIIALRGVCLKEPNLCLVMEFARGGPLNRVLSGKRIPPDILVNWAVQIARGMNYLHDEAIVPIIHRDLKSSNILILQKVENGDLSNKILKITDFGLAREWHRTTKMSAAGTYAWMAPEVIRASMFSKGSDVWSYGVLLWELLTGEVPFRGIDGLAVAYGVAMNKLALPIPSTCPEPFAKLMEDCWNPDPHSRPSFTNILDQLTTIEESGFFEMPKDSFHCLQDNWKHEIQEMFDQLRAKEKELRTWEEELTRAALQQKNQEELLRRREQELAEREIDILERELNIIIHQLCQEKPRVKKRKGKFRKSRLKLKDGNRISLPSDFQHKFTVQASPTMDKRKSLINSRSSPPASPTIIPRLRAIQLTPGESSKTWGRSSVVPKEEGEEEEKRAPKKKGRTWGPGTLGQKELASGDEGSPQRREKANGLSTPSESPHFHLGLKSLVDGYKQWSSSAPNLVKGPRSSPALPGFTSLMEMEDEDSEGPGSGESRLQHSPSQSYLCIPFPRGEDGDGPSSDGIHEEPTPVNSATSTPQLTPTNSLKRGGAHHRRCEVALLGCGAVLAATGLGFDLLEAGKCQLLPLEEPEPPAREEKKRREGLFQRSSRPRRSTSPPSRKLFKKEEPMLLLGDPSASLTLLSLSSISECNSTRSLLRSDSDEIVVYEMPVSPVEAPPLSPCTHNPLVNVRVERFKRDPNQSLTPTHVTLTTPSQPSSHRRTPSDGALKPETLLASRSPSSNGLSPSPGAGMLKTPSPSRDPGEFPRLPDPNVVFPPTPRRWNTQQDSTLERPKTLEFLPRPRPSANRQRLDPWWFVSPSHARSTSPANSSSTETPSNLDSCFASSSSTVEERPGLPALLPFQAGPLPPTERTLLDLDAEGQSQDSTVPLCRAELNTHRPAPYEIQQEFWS

Row | SMILES | residual activity [1] [%] | residual activity [2] [%] | residual activity [3] [%] | residual activity [4] [%] | residual activity [5] [%] | residual activity [6] [%] | residual activity [7] [%] | residual activity [8] [%] | residual activity [9] [%] | residual activity [10] [%]
1 | CCn1cnc2c(Nc3cccc(Cl)c3)nc(N[C@@H]3CCCC[C@@H]3N)nc21 | 94 | 46 | 16 | 2 | 94 | 78 |  |  |  | 
2 | O=C1NC(=O)c2c1c1c3ccccc3n3c1c1c2c2ccccc2n1C1CCC3O1 | 90 | 65 | 1 | 2 |  |  | 41 | 33 |  | 
3 | COc1cc2ncnc(Nc3ccc(OCc4ccccc4)cc3)c2cc1OC | 84 | 90 | 81 | 56 | 95 | 95 |  |  | 121 | 117
4 | O=C1c2ccccc2-c2nc3nnnn3nc21 | 79 | 104 | 103 | 102 | 116 |  | 145 |  | 107 | 100
5 | C[S+]([O-])c1ccc(-c2nc(-c3ccc(F)cc3)c(-c3ccncc3)[nH]2)cc1 (stereo not given) | 118 | 89 | 101 |  | 113 | 110 | 97 | 98 | 106 | 119
6 | COC(=O)[C@@]1(O)C[C@H]2O[C@]1(C)n1c3ccccc3c3c4c(c5c6ccccc6n2c5c31)C(=O)NC4 | 1 | 2 | 1 | 0 | 33 | 5 | 5 | 0 | 71 | 23
7 | CCc1nc(-c2ccc(OC)cc2)[nH]c1-c1ccncc1 |  |  |  |  |  |  | 108 | 112 | 115 | 114
8 | CC(C)[C@H](CO)Nc1nc(Nc2cccc(Cl)c2)c2ncn(C(C)C)c2n1 |  | 46 | 10 | 1 | 98 | 88 |  |  |  | 
9 | O=C1Nc2ccc3ncsc3c2/C1=C/c1c[nH]cn1 | 25 | 11 | 9 | 2 | 75 | 49 | 43 | 7 | 104 | 90
10 | COc1cc(OC)c(/C=C2\C(=O)Nc3ccccc32)c(OC)c1 | 88 | 77 | 92 | 65 | 83 | 84 |  |  |  | 
11 | O=c1[nH]c2ccccc2n1C1CCN(Cc2ccc(-c3nc4cc5[nH]cnc5cc4nc3-c3ccccc3)cc2)CC1 | 76 | 4 | 98 | 100 | 96 | 82 | 132 | 106 | 122 | 128
12 | O=[N+]([O-])/C=C/c1ccc2c(c1)OCO2 | 89 | 82 | 100 | 111 | 83 | 89 | 125 | 110 | 106 | 100
13 | CN[C@@H]1C[C@H]2O[C@@](C)([C@@H]1OC)n1c3ccccc3c3c4c(c5c6ccccc6n2c5c31)C(=O)NC4 | 0 | 1 | 0 | 1 |  |  |  |  |  | 
14 | COc1ccc2c(c[n+](C)c3c4cc5c(cc4ccc23)OCO5)c1OC | 78 |  |  | 81 | 90 | 81 |  |  | 85 | 84
15 | c1cc(-c2cnn3cc(-c4ccc(OCCN5CCCCC5)cc4)cnc23)ccn1 |  | 71 | 78 | 17 | 106 |  | 121 | 60 | 121 | 118
16 | COc1ccc2c(c1)/C(=C/c1cnc[nH]1)C(=O)N2 |  |  | 25 | 4 |  |  |  |  | 129 | 100
17 | CC(C)(C)c1cc(C=C(C#N)C#N)cc(Br)c1O |  |  | 104 | 97 | 115 |  | 122 | 97 | 108 | 
